# Screening results from PubChem.
# WRN helicase inh = WRN helicase (human) inhibition. Potency, µM (titrated, usually from 114 µM), for inactives: top-dose activity change, negative = inhibition, usual class: inhibitors. WRN helicase unwinding, fluorescent forked duplex, kinetic. AID 651768. 360,000 compounds, 0.46% hits. Q14191; also: % is scaled to controls: 0 for no effect and ±100 for the full control effect; nearly all actives have a fitted effect of over 55% in size
#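 Enzyme (20 nM final) and test compound sit together 15 min at room temperature before substrate addition. Substrate is a single-forked duplex oligonucleotide (100 nM) labelled with fluorophore and quencher, with 2 mM ATP; helicase unwinding raises red fluorescence, read kinetically.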
# Pol eta inh = DNA polymerase eta (human) inhibition. Q9Y253. recombinant Pol eta, fluorescent DNA replication assay. Potency, µM (series often up to 114 µM), inactives show at the top dose activity change, negative = inhibition, most hits filed as inhibitors. 390,000 compounds, 1.2% hits; also: % is scaled to controls: 0 for no effect and ±100 for the full control effect
#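 Fluorescent replication assay: 50 nM final substrate added after a 15 min room-temperature compound preincubation with 10 nM enzyme. Signal taken at 0 min and again at 10 min.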
# Pol kappa inh = blocks human DNA polymerase kappa activity. Q9UBT6. purified Pol kappa, fluorescent DNA synthesis assay, 10 min. Potency, µM (titrated, usually from 107 µM), inactives show at the top dose activity, negative = inhibition, hits mostly inhibitors. 400,000 compounds, 0.53% hits. AID 588579; also: % is scaled to controls: 0 for no effect and ±100 for the full control effect
#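 50 nM final substrate added after 15 min RT preincubation of 10 nM Pol kappa with compound; fluorescence read at 0 and 10 min.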
# Pol beta inh = DNA polymerase beta (human) inhibition; P06746; Pol beta primer extension/strand displacement, fluorescence kinetic; Potency, µM (series often up to 114 µM), without a hit: top-dose activity change, negative = inhibition, usual class: inhibitors; 340,000 compounds, 1.3% hits; also: % is scaled to controls: 0 for no effect and ±100 for the full control effect
#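 Values derive from four-parameter Hill fits of normalized kinetic data: reads at 0 and 10 min following addition of 50 nM substrate to 10 nM Pol beta preincubated 15 min with compound.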
# POLI inh = DNA polymerase iota (human) inhibition; Q9UNA4; Pol iota fluorescent replication assay, 10 min; Potency, µM (highest dose often 115 µM), for the others: at the top dose activity, negative = inhibition, actives largely listed as inhibitors; 390,000 compounds, 1% hits
#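 Pol iota at 10 nM preincubated 15 min with compounds at room temperature; reaction started with fluorescent substrate, 50 nM final. Fluorescence read kinetically at 0 and 10 min; buffer-only wells as negative control.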
# FEN1 inh = human FEN1 inhibition; 390,000 compounds, 0.35% hits; Potency, µM (highest dose often 114 µM), for inactives: at the top dose activity change, negative = inhibition, hits mostly inhibitors; AID 588795; P39748; Recombinant FEN1 flap cleavage, fluorescence, 15 min; also: % is scaled to controls: 0 for no effect and ±100 for the full control effect; nearly all actives have a fitted effect of over 65% in size
# Target sequence (P39748 whole entry, looked up): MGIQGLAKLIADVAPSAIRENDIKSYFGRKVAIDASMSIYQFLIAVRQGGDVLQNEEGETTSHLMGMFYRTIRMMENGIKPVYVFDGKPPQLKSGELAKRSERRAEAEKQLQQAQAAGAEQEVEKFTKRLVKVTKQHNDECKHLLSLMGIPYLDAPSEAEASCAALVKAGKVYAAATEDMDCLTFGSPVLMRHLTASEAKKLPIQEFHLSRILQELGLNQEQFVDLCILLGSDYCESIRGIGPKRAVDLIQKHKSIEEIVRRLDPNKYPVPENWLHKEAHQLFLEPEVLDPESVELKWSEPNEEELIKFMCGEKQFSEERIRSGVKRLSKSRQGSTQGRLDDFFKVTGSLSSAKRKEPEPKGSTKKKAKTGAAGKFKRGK
#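 Concentration–response screening of FEN1 (10 nM): 15 min compound preincubation at room temperature, reaction started with 50 nM substrate and read at 0 and 15 min. Corrected, normalized data were fitted by a four-parameter Hill equation.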
# * = called active by the depositor; ? = inconclusive; . = not tested or not shown; [ ] = dose if it differs, or a comment. Sampled rows, rich in hits. Any-hit rate of the full collection: about 2.4%. Calls follow the shape of the dose curve; as a rule, active = well fitted curve in the direction sought with a large enough effect; inconclusive = small, poorly fitted or top-dose-only effect, or another doubt; inactive = no such curve, though single readings can be large; an effect the other way counts as inactive or inconclusive. Potency is read from the fitted curve at half-maximal effect.
SMILES,WRN helicase inh,Pol eta inh,Pol kappa inh,Pol beta inh,POLI inh,FEN1 inh
Cc1ccc2nc(NC(=O)c3cc(-c4ccco4)nc4ccccc34)sc2c1,-26%,-13%,-18%,-14%,2%,-5%
CC(C)OC(=O)c1ccc(NCc2cc(O)ccc2O)cc1,-11%,-24%,-19%,.,-2%,4%
O=C(O)COc1ccccc1/C=N/Nc1ccc(S(=O)(=O)N2CCOCC2)cc1[N+](=O)[O-],-4%[57.1 µM],-9%,-5%,3%,-6%,-15%
O=C(OCC(=O)N1CCOCC1)c1ccc2c(c1)OCCO2,11%,-13%,8%,11%,3%,6%
CN(C)/[N+]([O-])=N/Oc1cc(ON=[N+]([O-])N2CCN(c3ncccn3)CC2)c([N+](=O)[O-])cc1[N+](=O)[O-],.,.,-6%,.,12%,?
CCOc1ccc2nc(SCC(=O)NC(=O)NCc3ccco3)sc2c1,-4%,-9%,0%,24%,0%,-3%
CC(C)C[C@H](NC(=O)[C@H](Cc1ccccc1)NC(=O)[C@@H]1CCCN1C(=O)[C@H](CC(=O)O)NC(=O)[C@@H]1CCC(=O)N1)C(=O)N[C@@H](CCCN=C(N)N)C(=O)N[C@@H](Cc1ccccc1)C(N)=O,.,.,9%[60.1 µM],.,.,.
O=C(Cn1ncc2c3ccccc3n(Cc3cccc(Cl)c3)c2c1=O)NCc1cccs1,.,-17%,-27%,25µM*,?,14%
Cc1cccc(N(C)S(=O)(=O)c2ccc3c(c2)C(C)(C)C(=O)N3C)c1,-22%,?,?,22µM*,?,-10%
Cc1nn(C)c2c1c(C(F)(F)F)cc(=O)n2CC(=O)NCc1ccccc1Cl,.,-13%,0%,-30%,20%,-1%
COc1ccc(C2OC3C(CO)OC(n4cnc5c(=O)[nH]c(N)nc54)C3O2)cc1 (stereo not drawn),.,.,-2%[60.1 µM],.,.,.
O=C(Cc1ccccc1)Nc1ccc2oc(-c3ccncc3)nc2c1,-31%,?,-10%,22µM*,?,-1%
CCn1c(SCC(=O)Nc2cc(OC)ccc2OC)nc2c(c1=O)SCC2,?,-8%,-4%,22µM*,-1%,0%
COc1ccc(/C=N/NC(=O)c2nn(-c3ccccc3)c(=O)c3c(N)scc23)cc1,-15%[57.1 µM],-12%,35µM*,?,13µM*,-2%
CC(=O)N(/N=C1\Sc2ccccc2C1=O)c1ccccc1C,-8%[57.1 µM],20µM*,1%,0%,7%,0%
Nc1c(C(=O)Nc2ccc(S(=O)(=O)N3CCCC3)cc2)sc2nc3ccc(OC(F)(F)F)cc3cc12,?,40µM*,-6%,28µM*,?,-9%
COc1ccc(NS(=O)(=O)c2ccc(OC)c(N(C)S(=O)(=O)c3ccc(Cl)cc3)c2)cc1,-17%,-20%,-14%,-17%,89µM*,-13%
O=C1C=CC(=O)N1c1ccc2ccccc2c1,50µM*,-16%,-12%,.,14%,-2%
O=C(/N=C1\NC(=O)C(F)(C(F)(F)F)S1)NC1CCCCC1 (stereo not drawn),50µM*,6%,-8%,-29%,?,1%
O=C1c2ccccc2C(=O)c2c(NCCCN(CCO)CCO)cccc21,25µM*,?,-18%,45µM*,?,20µM*
COc1cc(OC)cc(C(=O)Nc2ccc(S(=O)(=O)N3CCCCC3c3cccnc3)cc2)c1 (stereo not drawn),.,-8%,-10%[60.1 µM],-17%,?,-19%
CCOC(=O)CC(NC(=O)CCc1c(C)nc2c(c(C)nn2-c2ccc(C)c(C)c2)c1C)c1ccc(C)cc1 (stereo not drawn),.,-19%,-22%,-5%,15%,3%
COc1ccc(CCNC(=O)C2CCCN(c3nc4c(C)cc(C)cc4s3)C2)cc1OC (stereo not drawn),.,-14%,-15%,-7%,27%,3%
CCCOC(=O)C1=C(C)N(C)C(=O)NC1c1cc2c(cc1[N+](=O)[O-])OCO2 (stereo not drawn),-4%[11.6 µM],-8%,79µM*,?,4.5µM*,0%
COc1ccc(O)c(C2(O)C(=O)c3ccccc3C2=O)c1,-5%,-12%,-12%,-2%,5%,3%
COc1ccc2c(c1)CCc1sc(NC(=O)c3cccc(Br)c3)nc1-2,.,0%,-13%[60.1 µM],3%,4%,-20%
